The full data set covers some 8,800 targets. This sample favours those with a hit. About 0.5% of all pairs of compound and target were hits. A number with no mark means an inactive call.
Tests used:
Experiment in all cases: log2 fold change, soluble protein after heating vs DMSO (PISA); higher = thermal stabilisation; K562 lysate, 10 uM; active = over 0.2 and 3.5 SD of the protein, either way, in both replicates (recomputed)
[1] = compound: NCC(=O)Nc1ccc(-n2nc(C(F)(F)F)cc2-c2ccc3c(ccc4ccccc43)c2)cc1
How it was run: (§1)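 Dounce homogenisation of K562 pellets in PBS pH 7.4 with 1 mM MgCl2 produced a crude extract, used at 1 mg/mL protein. Exposure to 10 μM compound lasted 30 min, and aliquots were then heated for 3 min across 48°C-58°C, pooled and brought to 0.5% NP-40 at 4°C. The supernatant after 21,000xg for 90 min was quantified by TMTpro 16plex LC-MS/MS with channel sums equalised. Duplicate values are given as log-two fold change in thermal stability relative to solvent controls.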

vorinostat = compound: O=C(CCCCCCC(=O)Nc1ccccc1)NO [vorinostat]
How it was run: as §1

silmitasertib = compound: O=C(O)c1ccc2c(c1)nc(Nc1cccc(Cl)c1)c1ccncc12 [silmitasertib]
How it was run: as §1

[2] = compound: O=C1NC(=O)C(c2cnc3ccccn23)=C1c1cn2c3c(cc(F)cc13)CN(C(=O)N1CCCCC1)CC2
How it was run: as §1

entospletinib = compound: c1cn2cc(-c3ccc4cn[nH]c4c3)nc(Nc3ccc(N4CCOCC4)cc3)c2n1 [entospletinib]
How it was run: as §1

Sequence of UniProt Q9BWH6 (Q9BWH6 whole entry, looked up): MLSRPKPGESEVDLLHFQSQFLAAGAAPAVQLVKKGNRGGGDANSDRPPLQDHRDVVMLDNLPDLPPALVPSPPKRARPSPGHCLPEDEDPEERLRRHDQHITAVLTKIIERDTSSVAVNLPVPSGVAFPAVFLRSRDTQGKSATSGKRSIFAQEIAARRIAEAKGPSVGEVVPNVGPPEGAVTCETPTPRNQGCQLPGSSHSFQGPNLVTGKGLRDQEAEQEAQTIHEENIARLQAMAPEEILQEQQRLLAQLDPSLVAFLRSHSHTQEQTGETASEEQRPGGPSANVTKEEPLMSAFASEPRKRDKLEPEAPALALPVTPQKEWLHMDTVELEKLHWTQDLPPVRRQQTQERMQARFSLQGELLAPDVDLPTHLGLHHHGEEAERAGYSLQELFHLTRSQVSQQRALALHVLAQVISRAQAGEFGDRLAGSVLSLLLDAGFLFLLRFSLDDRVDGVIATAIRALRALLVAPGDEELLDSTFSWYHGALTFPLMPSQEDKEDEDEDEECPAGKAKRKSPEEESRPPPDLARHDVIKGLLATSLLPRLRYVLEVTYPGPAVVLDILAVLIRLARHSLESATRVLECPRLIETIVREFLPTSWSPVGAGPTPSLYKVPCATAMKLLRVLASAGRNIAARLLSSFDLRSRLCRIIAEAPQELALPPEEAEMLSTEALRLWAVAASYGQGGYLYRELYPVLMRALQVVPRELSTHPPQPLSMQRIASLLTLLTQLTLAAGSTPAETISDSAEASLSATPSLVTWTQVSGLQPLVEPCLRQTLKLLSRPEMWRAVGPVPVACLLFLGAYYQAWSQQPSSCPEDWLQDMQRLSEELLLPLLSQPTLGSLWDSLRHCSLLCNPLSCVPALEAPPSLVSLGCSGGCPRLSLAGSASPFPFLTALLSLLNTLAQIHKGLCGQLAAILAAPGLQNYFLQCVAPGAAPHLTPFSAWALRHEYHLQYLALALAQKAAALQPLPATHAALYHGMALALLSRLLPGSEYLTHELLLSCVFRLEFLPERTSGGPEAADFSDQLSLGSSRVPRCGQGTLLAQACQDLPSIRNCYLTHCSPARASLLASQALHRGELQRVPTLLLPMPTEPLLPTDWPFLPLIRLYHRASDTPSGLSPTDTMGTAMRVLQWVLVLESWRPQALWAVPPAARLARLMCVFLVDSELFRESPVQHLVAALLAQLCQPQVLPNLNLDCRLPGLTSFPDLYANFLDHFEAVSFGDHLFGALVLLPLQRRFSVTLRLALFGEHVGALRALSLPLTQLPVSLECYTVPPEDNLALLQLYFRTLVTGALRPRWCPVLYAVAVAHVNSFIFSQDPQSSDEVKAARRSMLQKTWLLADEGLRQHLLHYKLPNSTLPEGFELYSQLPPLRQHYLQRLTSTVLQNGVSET
Sequence of UniProt P35241 (P35241 whole entry, looked up): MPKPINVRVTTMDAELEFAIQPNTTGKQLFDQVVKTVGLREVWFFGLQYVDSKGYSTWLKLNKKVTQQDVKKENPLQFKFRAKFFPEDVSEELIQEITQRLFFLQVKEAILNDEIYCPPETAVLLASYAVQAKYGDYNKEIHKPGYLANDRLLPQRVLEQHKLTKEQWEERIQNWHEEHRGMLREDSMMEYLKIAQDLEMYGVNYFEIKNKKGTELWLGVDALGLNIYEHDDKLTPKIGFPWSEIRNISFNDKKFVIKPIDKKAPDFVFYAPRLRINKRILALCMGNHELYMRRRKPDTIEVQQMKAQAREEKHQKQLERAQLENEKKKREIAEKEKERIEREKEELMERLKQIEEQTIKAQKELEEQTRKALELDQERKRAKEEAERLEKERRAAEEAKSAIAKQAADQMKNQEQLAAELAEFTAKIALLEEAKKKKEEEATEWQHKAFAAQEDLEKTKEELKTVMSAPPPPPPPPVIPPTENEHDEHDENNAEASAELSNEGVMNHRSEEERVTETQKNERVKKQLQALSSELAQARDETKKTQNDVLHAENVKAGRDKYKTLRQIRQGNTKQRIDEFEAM
Sequence of UniProt Q8TC12 (Q8TC12 whole entry, looked up): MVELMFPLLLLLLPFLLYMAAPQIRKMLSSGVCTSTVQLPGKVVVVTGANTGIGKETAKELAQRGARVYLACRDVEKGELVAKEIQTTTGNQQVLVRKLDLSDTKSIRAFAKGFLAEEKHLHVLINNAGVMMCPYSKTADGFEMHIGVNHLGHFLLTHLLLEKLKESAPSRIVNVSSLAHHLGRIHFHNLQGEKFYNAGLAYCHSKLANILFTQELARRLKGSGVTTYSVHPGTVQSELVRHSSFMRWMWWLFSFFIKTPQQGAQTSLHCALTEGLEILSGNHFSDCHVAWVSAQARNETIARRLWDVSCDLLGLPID
Sequence of UniProt P38159 (P38159 whole entry, looked up): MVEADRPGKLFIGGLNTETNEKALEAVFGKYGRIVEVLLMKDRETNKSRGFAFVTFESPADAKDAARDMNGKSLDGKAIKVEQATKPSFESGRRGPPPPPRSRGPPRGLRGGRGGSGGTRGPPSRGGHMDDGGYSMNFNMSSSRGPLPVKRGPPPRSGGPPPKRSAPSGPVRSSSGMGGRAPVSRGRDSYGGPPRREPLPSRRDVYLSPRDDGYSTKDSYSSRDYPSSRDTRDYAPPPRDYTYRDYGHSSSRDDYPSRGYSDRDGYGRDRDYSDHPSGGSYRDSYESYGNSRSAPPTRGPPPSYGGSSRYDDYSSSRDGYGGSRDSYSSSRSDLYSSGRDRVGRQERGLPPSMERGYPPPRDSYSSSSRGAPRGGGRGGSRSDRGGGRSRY
Sequence of UniProt Q7L0Q8 (Q7L0Q8 whole entry, looked up): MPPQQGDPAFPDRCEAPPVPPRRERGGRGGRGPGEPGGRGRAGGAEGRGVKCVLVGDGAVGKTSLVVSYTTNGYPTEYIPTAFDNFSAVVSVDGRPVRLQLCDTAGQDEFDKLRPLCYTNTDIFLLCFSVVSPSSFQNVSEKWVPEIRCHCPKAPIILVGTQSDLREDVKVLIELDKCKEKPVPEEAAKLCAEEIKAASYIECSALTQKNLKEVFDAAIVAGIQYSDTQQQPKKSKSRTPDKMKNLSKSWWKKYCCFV
Sequence of UniProt P61224 (P61224 whole entry, looked up): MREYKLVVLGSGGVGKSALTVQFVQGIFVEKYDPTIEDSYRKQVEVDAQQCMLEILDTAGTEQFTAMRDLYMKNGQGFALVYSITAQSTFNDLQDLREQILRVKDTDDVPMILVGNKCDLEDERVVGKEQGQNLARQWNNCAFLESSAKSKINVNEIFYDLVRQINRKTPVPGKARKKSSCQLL
Sequence of UniProt Q5XPI4 (Q5XPI4 whole entry, looked up): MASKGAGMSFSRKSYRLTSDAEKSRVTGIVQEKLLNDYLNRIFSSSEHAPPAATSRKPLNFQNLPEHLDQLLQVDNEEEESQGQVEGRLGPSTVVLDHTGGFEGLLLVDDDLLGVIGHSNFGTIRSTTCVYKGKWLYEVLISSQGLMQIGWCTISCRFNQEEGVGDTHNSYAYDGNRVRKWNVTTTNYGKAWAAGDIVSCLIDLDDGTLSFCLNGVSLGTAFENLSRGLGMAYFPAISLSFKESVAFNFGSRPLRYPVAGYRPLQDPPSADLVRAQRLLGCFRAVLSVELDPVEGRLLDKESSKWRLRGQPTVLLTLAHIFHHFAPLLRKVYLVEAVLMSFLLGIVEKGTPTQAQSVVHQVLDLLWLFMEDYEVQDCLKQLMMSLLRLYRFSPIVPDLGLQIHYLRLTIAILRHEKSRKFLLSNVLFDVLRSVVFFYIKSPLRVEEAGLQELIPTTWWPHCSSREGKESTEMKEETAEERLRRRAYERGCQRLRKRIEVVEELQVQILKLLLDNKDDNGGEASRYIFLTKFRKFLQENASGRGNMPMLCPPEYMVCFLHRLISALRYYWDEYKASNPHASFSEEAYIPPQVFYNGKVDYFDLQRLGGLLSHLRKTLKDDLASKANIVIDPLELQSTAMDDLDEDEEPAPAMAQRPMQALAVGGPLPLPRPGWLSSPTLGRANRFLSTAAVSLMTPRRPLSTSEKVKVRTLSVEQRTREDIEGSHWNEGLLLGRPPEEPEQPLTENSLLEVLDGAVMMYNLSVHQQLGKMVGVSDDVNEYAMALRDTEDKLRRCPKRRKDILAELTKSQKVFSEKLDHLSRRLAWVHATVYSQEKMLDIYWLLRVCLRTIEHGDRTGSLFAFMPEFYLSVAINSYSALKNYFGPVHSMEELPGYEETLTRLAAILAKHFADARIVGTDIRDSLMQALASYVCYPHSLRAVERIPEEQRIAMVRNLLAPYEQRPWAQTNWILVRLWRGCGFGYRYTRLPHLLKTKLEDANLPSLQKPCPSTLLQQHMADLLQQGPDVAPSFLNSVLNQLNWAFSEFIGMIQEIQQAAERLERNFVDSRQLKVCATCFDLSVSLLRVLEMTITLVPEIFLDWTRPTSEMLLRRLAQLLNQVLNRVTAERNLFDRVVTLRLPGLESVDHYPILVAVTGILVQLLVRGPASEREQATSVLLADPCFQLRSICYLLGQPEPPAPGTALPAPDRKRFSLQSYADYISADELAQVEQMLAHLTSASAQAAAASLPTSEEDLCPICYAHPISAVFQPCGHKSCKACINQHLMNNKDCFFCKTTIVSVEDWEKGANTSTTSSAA

Target | log2 fold change [1] | log2 fold change (vorinostat) | log2 fold change (silmitasertib) | log2 fold change [2] | log2 fold change (entospletinib)
RBMX (UniProt P38159) | -0.043 | 0.065 | 0.048 | -0.022 | 0.008
RDH11 (UniProt Q8TC12) | 0.008 | 0.038 | 0.022 | -0.047 | 0.014
RPL27 (UniProt P61353) | 0.014 | 0.129 | 0.03 | 0.013 | 0.009
RPAP1 (UniProt Q9BWH6) | 0.006 | -0.232 (active) | 0 | 0.015 | -0.025
RNF123 (UniProt Q5XPI4) | 0.014 | -0.385 (active) | -0.016 | -0.002 | 0
RPL28 (UniProt P46779) | 0.012 | 0.033 | 0.008 | 0.043 | 0.007
RHOU (UniProt Q7L0Q8) | 0.019 | -0.116 | 0.058 | -0.039 | 0.024
RDX (UniProt P35241) | 0.002 | 0.129 | -0.017 | -0.008 | 0.023
RAP1B (UniProt P61224) | 0.048 | 0.078 | -0.036 | -0.024 | -0.012
